Data taken from PubChem BioAssay (NCI).
This is part of a sample that, as a whole, favours compounds with a hit. Of some 83,000 tested, about 20% had one in any assay.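 Cell lines were cultured in 96-well plates, exposed to a single compound concentration, and assessed for percent growth 48 hours later.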 A number with no mark means an inactive call. Active and inactive are the calls of the source. How the source made its calls: active means growth percent below 10; inactive means the rest.

System: K-562 leukemia
Test: NCI-60 one-dose screen, 48 h (100 = growth as untreated, 0 = no growth, -100 = all killed)
Conditions: 10 µM unless noted

First: NC(=NCCCOc1ccc(F)cc1)Nc1ccc(I)cc1
Second: Oc1ccc(C(c2ccc(O)cc2)c2ccc(Br)cn2)cc1
The growth of the first is lower: 27.3% for the first, 73.5% for the second.

For `Cc1cc2nc3c4cccc(O)c4n(CCN(C)C)c3nc2cc1C`, the growth was 6.28% (active).

System: MALME-3M melanoma
Test: as above
Conditions: 10 µM unless noted

`COc1cc(C=O)ccc1OC1OC(COC(C)=O)C(OC(C)=O)C(OC(C)=O)C1OC(C)=O` (stereo unspecified) and `COc1cc(/C=C\C(=O)O)ccc1OCc1ccccc1` are the same in growth: 102% for the first, 102% for the second.

Going from `CC1=CCC(OC(=O)C(C)(O)CCC(O)(C(=O)OC2(C)C=CC(O)(C(C)C)CC2)C(C)C)(C(C)C)CC1` (stereo unspecified) to `C#CCNC(=O)[C@H](Cc1ccccc1)NC(=O)[C@]12CC[C@@H](C(=C)C)[C@@H]1[C@H]1CC[C@@H]3[C@@]4(C)CCC(=O)C(C)(C)[C@@H]4CC[C@@]3(C)[C@]1(C)CC2`, the growth falls from 97.2% to 88.8%.

Compared with `CC(=O)Nc1cccc(-c2ccc3c(c2)NC(=O)/C3=C\c2ccc[nH]2)c1`, `CC(=O)Nc1ccc(-c2ccc3c(c2)NC(=O)/C3=C\c2ccc[nH]2)cc1` is higher in growth: 71.7% for the first, 109% for the second.

Compared with `CC(C)(C)c1ccc(NS(=O)(=O)c2ccc3nc(NC(=O)c4cnccn4)[nH]c3c2)cc1`, `CC(C)(C)c1cc(/C=N/NC(=O)c2ccccc2NC(=O)c2cccs2)c(O)c(C(C)(C)C)c1` is higher in growth: 31.9% for the first, 49.6% for the second.

First: CCCCCCNC(=O)Oc1ccc(/C(=C(\C)c2ccccc2)c2ccc(OCCCN(C)C)cc2)cc1
Second: CCCCOc1ccc(/C(C)=N/Nc2cc(C)nc3ccc(Br)cc23)cc1
The growth of the first is lower: 54% for the first, 145% for the second.

Compared with `O=C(/C=C/c1ccc(Cl)cc1)c1ccc(NC(=O)N2CCN(c3cc4c(cc3F)c(=O)c(C(=O)O)cn4C3CC3)CC2)cc1`, `O=C(Cc1ccc(/C=C/C(=O)c2ncc[nH]2)cc1)Nc1ccc(Cl)cc1` is lower in growth: 103% for the first, 89.3% for the second.

Compared with `O=C(c1nc2ccccc2[nH]1)C1C(c2ccc(Cl)cc2)C2CC3CCCC[C@H]3N2[C@@]12C(=O)Nc1cc(Cl)ccc12` (stereo partly specified), `O=C(Nc1ccc(-c2ccc3c(c2)NC(=O)/C3=C\c2ccc[nH]2)cc1)NC1CC1` is higher in growth: 43.9% for the first, 105% for the second.

First: O=C(NCCNc1nccc(-c2c(-c3cccc(F)c3)nc3sccn23)n1)c1ccc(Cl)cc1
Second: O=S(=O)(NCCCNc1nccc(-c2c(-c3cccc(O)c3)nc3occn23)n1)c1ccc(Cl)cc1
The growth of the first is higher: 34.9% for the first, 10.7% for the second.

Going from `N#CC1=C(/N=C/c2ccccc2)Oc2c(ccc3ccccc23)C1c1ccc([N+](=O)[O-])cc1` (stereo unspecified) to `Cc1ccc(/C=N/NC(=O)CSc2nc3ccccc3c(=O)n2Cc2ccc(S(N)(=O)=O)cc2)cc1`, the growth rises from 96.6% to 97%.

Going from `Brc1ccc(Nc2csc(-c3ccccn3)n2)cc1` to `Oc1ccc(C(c2ccc(O)cc2)c2ccc(Br)cn2)cc1`, the growth falls from 99.4% to 99.3%.

Compared with `CC(=O)N1c2ccccc2NC2=C(C(=O)NC2(C)C)C1c1ccco1` (stereo unspecified), `CCOC(=O)CSc1nc2ccccc2c(=O)n1Cc1ccc(S(N)(=O)=O)cc1` is higher in growth: 80.5% for the first, 105% for the second.

Compared with `O=C(c1ccccc1)N1N=C(c2ccc(-n3ccc(C(F)(F)F)n3)c(F)c2)CC1c1ccc[nH]1` (stereo unspecified), `O=c1ccc(-c2nc(N3CCOCC3)c3ccccc3n2)c[nH]1` is lower in growth: 101% for the first, 99.4% for the second.

Compared with `COc1ccc(C(C)=O)c(OC)c1`, `CCCOC(=O)N[C@H]1CCc2c(Cl)c(OC)c(OC)c(OC)c2-c2ccc(SC)c(=O)cc21` is lower in growth: 110% for the first, 25.2% for the second.

Compared with `NC1=NN=C(N)C1=Cc1cc2ccccc2n2nnnc12`, `Cc1cc2nc3c4cccc(O)c4n(CCN(C)C)c3nc2cc1C` is lower in growth: 108% for the first, 32.9% for the second.

Going from `CNC(=O)c1cc(Cn2nc(C)c(NC(=O)Nc3ccc(Cl)c(C(F)(F)F)c3)c2C)ccn1` to `NC(=NCCCOc1ccc(F)cc1)Nc1ccc(I)cc1`, the growth falls from 98.5% to 74.6%.

`CCCCOc1ccc(/C=N/Nc2cc(C)nc3ccc(Br)cc23)cc1` was tested, and the growth was -66.9% (active).
In the case of `COc1cc(/C(C)=C(\c2ccc(Cl)cc2)c2ccc(OCCN(C)C)cc2)ccc1F`, the growth was -7.62% (active).
For `O=C(CCN1CCCC1)Nc1ccc2c(NCCCc3ccccc3)c3ccccc3nc2c1`, the growth was -90.7% (active).
`COc1cc(/C(C)=C(\c2ccc(Cl)cc2)c2ccc(OCCN3CCCC3)cc2)ccc1F` was tested, and the growth was -2.59% (active).
In the case of `COc1cc2c(c(O)c1Cl)C(=O)c1c(O)cc(C[C@H](C)O)cc1[C@H]2[C@H]1c2cc(C[C@H](C)O)cc(O)c2C(=O)c2c1cc(OC)c(Cl)c2O`, the growth was -32.6% (active).
In the case of `C=C1C(=O)O[C@H]2[C@H]1CC/C(CNC(=O)/C=C/c1cccc(OC)c1)=C\CC[C@@]1(C)O[C@@H]21`, the growth was -45% (active).
For `COc1cc2c(=O)n(CCN(C)C)c3c4cc5c(cc4ccc3c2cc1OC)OCO5`, the growth was -63.6% (active).
For `C=CC(=O)N[C@@H](/C=C/C(=O)OCC)Cc1ccc(-c2cc(Cl)cc(Cl)c2)cc1`, the growth was 4.14% (active).
